Tgondii IFNg – inhibitors of Toxoplasma gondii growth with IFN-gamma | AID 1259416 | actives 3.8% (n = 69,000) | activity change, negative = inhibition, % (test concentration not listed) | Toxoplasma gondii growth in IFN-gamma-treated host cells; stronger effect = lower value; in the data active = activity change below about -70%, passing the limit was not always enough;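 also: host cells are HeLa cells infected with Toxoplasma gondii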
The depositor's hits bear a star; i = inactive. This is one part of a sample in which hits are shown more often than they occur.

SMILES | Tgondii IFNg
O=C(c1ccco1)N1CCC2(CCOCC2COc2cnccn2)CC1 (stereo unspecified) | 2.2
COC(=O)c1c(NCc2ccc3c(c2)OCO3)c2ccc(F)cc2[nH]c1=O | 48.0
COc1cccc(OC)c1C(=O)NCCc1csc(-c2cccc(F)c2)n1 | 38.2
CC(c1cccc(-c2ccc3[nH]ncc3c2)c1)N1CCCC1 (stereo unspecified) | 6.2
Cc1nc(NC(=O)c2cnccn2)ccc1Br | 455.5
CCn1c(C)nc2cc(NC(=O)c3cnc(N4CCOCC4)nc3)ccc21 | -8.3
O=C(Nc1ccc(-c2nc(-c3ccccc3)co2)cc1)Nc1ccccc1Cl | 38.0
CC(C)C(NC(=O)c1cccc(-n2cnnc2)c1)c1cccs1 (stereo unspecified) | 114.5
COc1cc([C@@H]2c3cc4c(cc3[C@@H](O[C@@H]3O[C@@H]5CO[C@@H](C)O[C@H]5[C@H](O)[C@H]3O)[C@H]3COC(=O)[C@H]23)OCO4)cc(OC)c1O | -80.0*
CC(C)C(OC(=O)CN1C(=O)COc2ccccc21)C(=O)NCc1ccco1 (stereo unspecified) | 14.3
COc1ccc(C(=O)O/N=C2\CCSc3ccc(F)cc32)cc1 | 80.4
O=C(Nc1cccc(Cl)c1)c1ccccn1 | 220.9
COc1ccc2c(C)nc(N3CCCC(C(=O)NC4C5CC6CC4CC(O)(C6)C5)C3)nc2c1 (stereo unspecified) | 1.7
Cc1cccc(S(=O)(=O)N2CCC(c3nc(C(=O)N4CCCC4)c(C)o3)CC2)c1 | -36.8
O=C(N/N=C\c1cc([N+](=O)[O-])ccc1N1CCOCC1)c1ccccn1 | 3.4
O=c1cc2nn[nH]n2nc1-c1ccccc1 | 123.6
CS(=O)(=O)N1Cc2ccccc2C2(CCN(C3CCOCC3)CC2)C1 | 47.4
COc1ccc(CN2CCN3CCN(C)C(=O)C3C2)cc1F (stereo unspecified) | 2.0
CSc1sc(-c2ccno2)c(-c2ccco2)c1C#N | 76.7
O=C1c2c(O)ccc(O)c2C(=O)c2c(NCCNCCO)ccc(NCCNCCO)c21 | -88.3*
COc1ccc(C(=O)N2CCN(c3cnn(C)c(=O)c3Cl)CC2)cc1OC | -0.1
O=C(Cn1ncc2c(N3CCCC3)ncnc21)Nc1ccc(Oc2ccccc2)cc1 | -59.6
Cc1nc2c(nc(SCc3nc(-c4cccc(Cl)c4)oc3C)n2C)c(=O)[nH]1 | -2.8
COCCCNC(=O)c1ccccc1C(=O)Nc1cc(C(F)(F)F)cc(C(F)(F)F)c1 | 36.7
Cc1cnc(CN(C)C(=O)CCCc2nc(-c3ccccc3C)no2)[nH]1 | -11.0
SMILES | Tgondii IFNg
CC(C)N1CCNC(=O)C1CC(=O)N(C)Cc1nc2ccccc2[nH]1 (stereo unspecified) | -1.1
Cc1ccc2[nH]cc(CCN3CC(C(=O)NC4CCCCCCC4)CC3=O)c2c1 (stereo unspecified) | 135.7
COc1ccccc1-c1nc(CSc2nc3c(=O)[nH]cnc3n2-c2ccccc2)c(C)o1 | -21.0
Cn1ncc2c3ccccc3n(CC(=O)N3CCN(c4ccccn4)CC3)c2c1=O | 135.9
COCCC(=O)N1CCn2cc(CN3CCCC3)nc2C1 | -3.4
CS(=O)(=O)c1ccc(-c2cnc(N)c(C(=O)Nc3ccccc3)n2)cc1 | -86.1*
CSc1ccc(CNC(=O)c2nc(Nc3ccccc3)c3ccccc3n2)cc1 | 11.7
Cc1ccccc1-n1cc(-c2c(-c3ccccc3)ncn2Cc2ncn[nH]2)cn1 | 4.6
COc1cccc(S(=O)(=O)N2CCCCN3[C@@H](CO)[C@@H](c4ccc(C#CCC(C)C)cc4)[C@@H]3C2)c1 | -63.5
CCc1ccc(C2c3[nH]c4ccccc4c3CCN2C(=O)CSC)cc1 (stereo unspecified) | 1.3
O=S(=O)(c1ccccc1C(F)(F)F)N1CCC2(CC1)Nc1cc(F)ccc1-n1cccc12 | 43.4
Cc1cccc(/C=N/Nc2cc(N3CCOCC3)nc(OCCc3ccccn3)n2)c1 | -73.8*
CCN1Cc2ccccc2C2(CCN(C(=O)c3cnc[nH]3)CC2)C1 | 4.7
CCOC(=O)c1cnc(S(=O)(=O)CC)[nH]1 | -21.3
CSc1ccc(CNC(=O)c2nnn(Cc3nc(-c4ccc(C)cc4)oc3C)c2C)cc1 | -47.8
Cc1cnc(C)c(N2CCN(Cc3cc(C(C)(C)C)n[nH]3)CC2)n1 | 12.5
CCOC(=O)c1sc2sc(C(=O)OCC)c(-c3ccco3)c2c1N | -34.7
CO[C@H]1CN(C)C(=O)c2cc(NC(=O)c3ccc(Oc4ccccc4)cc3)ccc2OC[C@H](C)NC[C@H]1C | -98.2*
Cc1nc(CN2CCN(C)C(=O)C23CCN(Cc2cccc(C#N)c2)CC3)cs1 | 7.5
O=C(CN1CCCCC1)Nc1nc(-c2ccccc2)cs1 | -5.2
c1ccc(CSc2nnc3c(n2)[nH]c2ccccc23)cc1 | -68.0
CCc1cccc(NC(=O)c2nc(Nc3ccccc3)c3ccccc3n2)c1 | -72.1*
O=C(NCc1nc(Cc2ccccc2)no1)c1cnn2c(-c3ccccc3)ccnc12 | -6.7
O=C(/C=C/c1cccc(S(=O)(=O)Nc2ccccc2)c1)NO | -71.1*
COc1ccc(C(=O)N2CCN(c3ncnc4cc(C(C)(C)C)sc34)CC2)cc1OC | -84.9*
SMILES | Tgondii IFNg
O=C(Nc1cccc(Cl)c1)Nc1ncc(CCNc2ncnc3ccsc23)s1 | -73.1*
CC(C)C[C@H](NC(=O)[C@H](CCc1ccccc1)NC(=O)CN1CCOCC1)C(=O)N[C@@H](Cc1ccccc1)C(=O)N[C@@H](CC(C)C)C(=O)[C@@]1(C)CO1 | -63.3
CO[C@@H]1CC[C@@H]2[C@H]1OCCN2C(=O)/C=C/c1cccs1 | 8.8
O=C(NCCc1csc(-c2ccccc2)n1)c1ccc(F)c(F)c1 | 283.1
NC1(C#Cc2cncc(C(=O)N3CCOCC3)c2)CCCCC1 | -9.7
O=C(C1CCN(c2nc3ccccc3s2)CC1)N1CCc2ccccc21 | 69.6
Cc1cc(NC(=O)CCC2CCCC2)n(-c2ncnc3c2cnn3-c2cccc(Cl)c2)n1 | -24.2
Cc1ccc(OCCN(C)C)c(NC(=O)c2noc3c2CC(C(C)(C)C)CC3)c1 (stereo unspecified) | -73.7*
C=CCNc1ccccc1C(=O)N1CCn2nc(C(=O)N3CCCC3)cc2C1 | 34.2
Cc1nc(-c2cccc(F)c2)sc1CCNC(=O)c1ccc(Br)cc1 | -50.1
CN(C)c1nc(CNC(=O)C2(c3ccccc3F)CC2)cs1 | 39.2
CCC(=O)c1cn(S(=O)(=O)c2ccc(C)cc2)c2ccccc12 | -101.5*
COc1cccc(CNC(=O)c2nnn(Cc3nc(-c4ccc(C)cc4)oc3C)c2C)c1 | -96.1*
CCC(=O)Nc1cccc(C(=O)NCCC2=CSC3=NCCCN23)c1 | 4.4
c1cnc(-c2cc(NC3CCNCC3)nc3[nH]ccc23)cn1 | -18.9
COc1cccc(-c2nc3c(s2)CN(S(=O)(=O)c2ccc(CC(C)C)cc2)CC3)c1 | -17.4
CCOc1ccc(C2c3[nH]c4ccccc4c3CCN2C(=O)c2ccc(OC)cc2)cc1 (stereo unspecified) | -76.2
Cc1occc1C(=O)N1CC[C@H]2[C@@H]1CCN2CC1CCOCC1 | 126.1
Cc1occc1C(=O)N1CCc2ncnc(C3CCOC3)c2CC1 (stereo unspecified) | -32.8
COc1ccc(NC(=O)c2nnn(Cc3nc(-c4cccc(Cl)c4)oc3C)c2C)cc1 | -110.3*
NC(=O)c1csc(-c2cccc3ccnn23)n1 | -97.6*
COC(C(=O)NCc1c(C)ncc2c1CCN(C(=O)/C=C/c1cccc(F)c1)C2)c1ccccc1 (stereo unspecified) | 2.2
COCCN1CC2(CCN(Cc3cnc(C)nc3)CC2)CC1=O | -4.0
C[C@H](CO)N1C[C@H](C)[C@H](CN(C)C(=O)Nc2cccc(F)c2)Oc2cc(C#CC3(O)CCCC3)ccc2S1(=O)=O | -6.7
COc1ccc(OC)c(NC(=O)c2nnn(Cc3nc(-c4cccc(Cl)c4)oc3C)c2C)c1 | 54.4

Compound activity deposited in PubChem by Broad Institute.
